# Compounds with a hit are over-represented: about 2.5% of the library has one in this group of screens.
# TDP43 rescue = qHTS of TDP-43 Inhibitors; actives 1.8% (n = 410,000); AID 652104, 2013; TDP-43 expressing yeast growth rescue, BacTiter-Glo, 24 h; Potency, µM (titrated, usually from 46.1 µM), actives largely listed as activators; further: nearly all actives have a fitted effect of over 50% in size
#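 In this qHTS, compounds that restore growth of yeast expressing TDP-43 appear as activators. Cells (OD600=0.02, galactose medium, raffinose-pregrown) are incubated with compound 24 hr at 30 deg C and growth is quantified by BacTiter-Glo.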
# Mito fusion yeast = qHTS Assay for Small Molecule Inhibitors of Mitochondrial Division or Activators of Mitochondrial Fusion | S. cerevisiae fusion-defective mutant growth rescue, CellTiterGlo 48 h | Potency, µM (series often up to 46.1 µM), usual class: activators | actives 0.23% (n = 320,000); further: nearly all actives have a fitted effect of over 45% in size
#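 Growth-rescue viability read-out: after 48 h at the non-permissive 37C in glycerol/ethanol YPEG, yeast mitochondrial fusion mutants are measured by CellTiterGlo luminescence; compounds (23 nl pinned per well) restoring growth score as division inhibitors or fusion activators.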
# Akt phos inh = HTS Assay for Inhibitors of Akt Phophorylation: Primary Screen; Neuro2A IGF-stimulated pAkt S473 HTRF, 20 min; hits give low values; activity change, % for hits at 50 µM; actives 0.32% (n = 360,000); in the data active means activity change below about -80%; inconclusive means mostly about -51% to -80%
#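 Neuro2A cells (4,500/well, DMEM with 0.5% FBS) were treated with compound at a single 50 µM final concentration, stimulated with 6 nM IGF for 20 min at 37 °C, and lysed. Phospho-Akt Ser473 was read by HTRF as 665/615 ratio ×10^4.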
# aSyn rescue = qHTS of alpha-syn Inhibitors; Yeast expressing alpha-synuclein, growth rescue, BacTiter-Glo, 24 h; Potency, µM (top dose mostly 46.1 µM), actives largely listed as activators; actives 0.14% (n = 370,000); AID 652106, 2013; further: nearly all actives have a fitted effect of over 65% in size
#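 Readout is rescue of growth in alpha-synuclein-expressing yeast, so inhibitors of toxicity appear as activators. Growth after 24 hr at 30 deg C in galactose medium is quantified by luminescence.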
# CCT modulator = High-Throughput Screening for Modulators of Cytosolic Chaperonin Activity. purified chaperonin ATPase assay, HTRF ADP detection, 30 min. activity change, % (concentration not given with the values), hits read low. actives 0.3% (n = 360,000); in the data active means activity change below about -30%
#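 We incubate TRiC, 40 or 20 nM final, with library compounds at 76 uM and 10 uM ATP for 30 min at 37 °C. ADP formed is detected with Transcreener HTRF reagents after 30 min at room temperature.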
# Anesthetic bind = qHTS Assay for Identification of Novel General Anesthetics. AID 485281, 2010. Ferritin light chain (Equus caballus), P02791. apoferritin/1-aminoanthracene competitive binding, fluorescence. Potency, µM (series often up to 77.5 µM), hits mostly inhibitors. actives 0.074% (n = 350,000); further: nearly all actives have a fitted effect of over 20% in size
# Target sequence (P02791 2-175 limits assumed): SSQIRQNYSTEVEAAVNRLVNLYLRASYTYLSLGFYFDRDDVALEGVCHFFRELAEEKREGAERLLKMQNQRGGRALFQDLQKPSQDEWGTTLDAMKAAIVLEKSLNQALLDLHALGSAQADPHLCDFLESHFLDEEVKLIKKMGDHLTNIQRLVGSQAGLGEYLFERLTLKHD
#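 Probe: 1-aminoanthracene (50% saturated, PBS). Protein: horse-spleen apoferritin, 10 uM. Incubation: 10 min, room temperature. Detection: 380 nm excitation, 535 nm emission. Analysis: normalized response, four-parameter Hill.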
# Hits are given with their value; i = inactive; ? = inconclusive; nt = no result shown; [ ] = another dose, or the depositor's remark. Unless noted, the call rests on the fitted dose curve; in most records, active means well fitted curve in the direction sought with a large enough effect; inconclusive means small, poorly fitted or top-dose-only effect, or another doubt; inactive means no such curve, though single readings can be large; an effect the other way counts as inactive or inconclusive.
SMILES,TDP43 rescue,Mito fusion yeast,Akt phos inh,aSyn rescue,CCT modulator,Anesthetic bind
COc1cc(-c2nc(-c3ccccc3)c(-c3ccc(F)cc3)[nH]2)cc2c1OCO2,i,i,i,i,i,i
CC(C)=NOC(=O)c1ccc(-c2ccccc2)cc1,22µM,?,i,i,i,i
c1ccc(-c2nn3c(C4CCCCC4)nnc3s2)nc1,i,i,i,i,i,i
COC(=O)C1=C[C@@H](C(=O)OC)[C@@H]2C3=C(C(=O)[C@@]2(C)NC(=O)c2ccccc2)[C@H](C)[C@@H]2C(=O)N(c4ccccc4)C(=O)[C@@H]2[C@@H]3C1,nt,nt,nt,nt,nt,i
CCOC(=O)c1ccc(NC(=O)c2nc[nH]c2C(=O)NCC(=O)OC(C)(C)C)cc1,22µM,i,i,i,i,?
Cc1c(C(=O)Nc2nc(-c3ccccn3)cs2)oc2ccccc12,6.3µM,i,i,i,i,nt
O=C(Cc1csc2ccccc12)NCc1cccc(Br)c1,i,nt,nt,nt,nt,i
O=C(O)c1cc(-c2ccccc2)c(N2CCOCC2)s1,i,i,i,i,i,i
COC(=O)N1C(=O)[C@](c2ccccc2)(C(C)C)N1C(=O)OC,10µM,i,i,i,i,i
O=[N+]([O-])c1cc(-c2ccc(/C=N/n3cnnc3)o2)ccc1Cl,?,i,i,i,i,i
O=C(NC1CCCC1)c1cnn2c1NC(=C1CC1)C=C2C(F)F,nt,nt,nt,i,nt,nt
CCc1ccc(CNC(=O)c2cnc3sc(N(CC)CC)nn3c2=O)cc1,?,nt,nt,nt,nt,i
CCc1ccc2oc(-c3cc(N)ccc3Cl)nc2c1,18µM,i,i,i,i,i
O=c1cc2c(nn1Cc1ccccc1)-c1ccccc1CC2,i,i,i,i,i,?
COC(=O)c1c(/N=C/N(C)C)sc2c1CCN(c1ncc(C(F)(F)F)cc1Cl)C2,?,10µM,i,i,i,?
Cc1cccc(OCC(=O)Nc2cc(Cl)ccc2-n2cncn2)c1C,i,i,i,?,i,nt
Cc1ccc(NC(=O)c2ccc(C)c(S(=O)(=O)N3CCCCCC3)c2)cc1,18µM,nt,nt,i,nt,i
COc1ccc(CNc2nc(S(=O)(=O)c3ccccc3)c(Cl)s2)cc1OC,i,i,i,i,i,i
CCOC(=O)Nc1ccc2c(c1)C(=NNC(=S)NC)c1ccccc1-2,25.1µM,nt,i,i,i,nt
O=C(Nc1ccncc1)C1C(=O)c2ccccc2N(Cc2ccccc2)C1=O (centres undefined),nt,nt,nt,i,nt,nt
CC1CCCCN1C(=O)c1cccc(NC2=C(Cl)C(=O)N(Cc3ccccc3)C2=O)c1 (centres undefined),18µM,?,i,i,i,nt
CCCCc1nc2ccccc2n1CC(=O)N(COCC)c1c(C)cccc1CC,i,nt,nt,nt,nt,i
COc1ccc(-c2ccnc3c(Br)c(C)nn23)cc1,11µM,i,i,i[1.84 µM],i,nt
O=C(c1cc2c(Cl)nc3ccccc3c2s1)N1CCCCC1,35µM,nt,nt,nt,nt,?
Clc1ccc(C(c2ccccc2)c2c[nH]c3ccccc23)s1 (centres undefined),20µM,nt,nt,i,nt,i
SMILES,TDP43 rescue,Mito fusion yeast,Akt phos inh,aSyn rescue,CCT modulator,Anesthetic bind
CCCCC#Cc1nc(NC)c2ncn([C@@H]3O[C@H](CO)[C@@H](O)[C@H]3O)c2n1,nt,i,nt,i,nt,nt
Cc1ccccc1NC(=O)CSc1nnc(-c2ccccc2)n1-c1ccccc1,i,i,-98%,i,i,?
Cc1c(C(=O)NCCSCc2ccc(Cl)cc2Cl)cccc1[N+](=O)[O-],14µM,i,i,i,i,?
CC1CCN(C(=O)c2ccc(NC3=C(Cl)C(=O)N(Cc4ccccc4)C3=O)cc2)CC1,i,?,i,?,i,nt
CC1=C(C)CC2C(C1)C(=O)c1ccc(Br)cc1S2(=O)=O (centres undefined),5.01µM,i,i,i,i,nt
COc1ccc(C(=O)OCn2nnc3ccccc3c2=O)cc1,18µM,i,i,?,i,i
FC(F)(F)c1nc(=S)c2ccccc2[nH]1,10µM,i,i,i,i,i
CCNC(=O)Nc1cc(OC)c(OC)cc1C(=O)O,i,i,i,i,i,i
O=C(NC(=S)Nc1ccccc1N1CCCC1)c1ccc(F)cc1,25µM,i,i,i,i,i
O=C(NCCc1csc(-c2cccc(F)c2)n1)c1cccs1,16µM,nt,nt,nt,nt,?
O=C(CNC(=O)C1CCCCC1)OCC(=O)c1ccc([N+](=O)[O-])cc1,nt,nt,nt,i,nt,nt
CC(C)(Oc1ccc(Cl)cc1)C(=O)Nc1nc2ccc(S(C)(=O)=O)cc2s1,12.6µM,nt,nt,nt,nt,i
Cc1ccc(S(=O)(=O)Nc2cccc3ccc[n+](C)c23)cc1,nt,nt,nt,nt,nt,i
O=C1CSC(=S)N1Nc1ccccc1,i,nt,i,i,-34,nt
CC(NC(=O)Cn1ccsc1=N)C12CC3CC(CC(C3)C1)C2 (centres undefined),i,i,i,i,i,i
Cc1ccc(C(=O)Nc2cccc(O)c2)cc1S(=O)(=O)N1CCCCCC1,i,i,i,i,i,i
COc1ccc2oc(-c3ccccc3)c(C(=O)O)c2c1,i,?,i,i,i,i
COc1cccc(N2CCN(c3c(C#N)c(C(F)(F)F)nn3C)CC2)c1,?,i,i,i,i,i
O=C(NCCN1CCN(Cc2ccccc2)CC1)C1c2ccccc2C(=O)N2CCc3ccccc3C12 (centres undefined),i,i,i,i,i,i
Cc1cccc(NC(=O)c2ccc(Cn3nc(N4CCN(c5ccccc5)CC4)ccc3=O)o2)c1C,?,nt,nt,nt,nt,i
CCCn1nnc(NC(=O)c2ccc(-c3cccc(Cl)c3)o2)n1,13µM,i,i,i,i,i
O=C(COC(=O)/C=C/c1ccc(F)cc1)NC1CCCC1,i,i,i,i,i,nt
O=C(O)c1ccc(N/N=C/c2ccc(-c3ccccc3)cc2)cc1,5.6µM,i,i,i,i,i
Cc1ccc(-c2csc(NC(=O)CSC3=NCCS3)n2)cc1,7.1µM,i,nt,nt,i,i
O=C(NC(=S)Nc1ccc(S(=O)(=O)Nc2ncccn2)cc1)c1ccc(Br)cc1,i,i,i,i,i,i
CCSc1nc2ccccc2c(=O)n1CCc1ccc(OC)c(OC)c1,18µM,?,i,?,i,i
CC(=O)NCCCN(Cc1ccc(Cl)c(Cl)c1)c1ccc(Br)cn1,nt,nt,nt,i,nt,nt
COc1ccccc1NC(C)C(=O)c1c(C)[nH]c2ccccc12 (centres undefined),nt,nt,nt,i,nt,nt
COC(=O)c1ccc2nc(-c3ccc(F)cc3)c(Cc3ccccc3OC)n2c1,22µM,nt,i,i,i,nt
CCCC(=O)NC(=S)Nc1cccc(NC(=O)c2ccccc2Cl)c1,11µM,i,i,i,i,i

# Compound activity from PubChem BioAssay.
